From PubChem BioAssay
Shown are actives, neighbours in structure and some others; about 12% of the full set was active somewhere.
L3MBTL1 inh – L3MBTL1 (human) inhibition. Potency, µM (titrated, usually from 57.1 µM), inactives show at the highest dose activity, negative = inhibition, usual class: inhibitors. 230,000 compounds, 0.66% hits. AlphaScreen L3MBTL1–H3K9me1 peptide binding; note: % is set by controls: 0 for no effect and ±100 for the full control effect; nearly all actives have a fitted effect of over 60% in size
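L3MBTL1 50 nM + b-AHA-H3(1-15)K9me1 75 nM, 30 min RT; compound added, 30 min RT; streptavidin donor/Ni-chelate acceptor beads 10 ug/mL each final, 30 min RT dark; AlphaScreen read.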
BAZ2B block – BAZ2B (human) inhibition. 360,000 compounds, 4.4% hits. Potency, µM (top dose mostly 114 µM), for inactives: at the highest dose activity change, negative = inhibition, usual class: inhibitors. AlphaScreen BAZ2B-H3K14Ac peptide displacement. Q9UIF8; note: % is set by controls: 0 for no effect and ±100 for the full control effect; nearly all actives have a fitted effect of over 60% in size
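AlphaScreen displacement of biotin-H3(5-23)K14Ac peptide (50 nM final) from BAZ2B (50 nM final) in PBS pH 7.4, 0.01% Tween-20; complex preformed 30 min RT, then compounds (top 110 uM) 30 min RT, beads 20 min dark.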
Sfp inh – blocks B. subtilis Sfp PPTase activity; Q9F4F7; Biochemical Sfp PPTase activity, qHTS; Potency, µM, for the others: largest response in the series, negative = inhibition, usual class: inhibitors; 310,000 compounds, 3.5% hits;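 note: the enzyme is Sfp with the accession as filed and its product quenches rhodamine fluorescence; 0% = enzyme reaction without inhibitor and -100% = no enzyme wells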
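Buffer: 50 mM Hepes-Na pH 7.6, 10 mM MgCl2, 0.01% Nonidet P-40, 0.01% BSA. Enzyme 15 nM, pre-exposed to compound 15 min; substrates then added and fluorescence change tracked over 30 min.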
G9a inh – inhibitors of human histone lysine methyltransferase G9a | Q96KQ7 | G9a H3K9 monomethylation, AlphaScreen, 2 h | Potency, µM (highest dose often 102 µM), without a hit: top-dose activity, negative = inhibition, most hits filed as inhibitors | 350,000 compounds, 8.8% hits | AID 504332; note: % is set by controls: 0 for no effect and ±100 for the full control effect; nearly all actives have a fitted effect of over 75% in size
Target sequence (Q96KQ7 913-1193 limits assumed): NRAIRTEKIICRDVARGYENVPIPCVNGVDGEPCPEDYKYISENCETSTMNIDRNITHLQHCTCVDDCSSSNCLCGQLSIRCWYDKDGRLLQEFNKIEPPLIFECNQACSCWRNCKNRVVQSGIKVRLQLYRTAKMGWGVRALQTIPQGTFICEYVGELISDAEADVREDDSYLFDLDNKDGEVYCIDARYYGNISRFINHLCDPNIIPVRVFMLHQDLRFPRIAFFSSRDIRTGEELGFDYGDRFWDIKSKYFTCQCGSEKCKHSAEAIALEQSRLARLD
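Quantitative HTS format: methyltransferase activity on a biotin-tagged H3K9 peptide is measured by AlphaScreen, using a rabbit anti-monomethyl-H3K9 antibody with streptavidin donor and anti-IgG acceptor beads. Final levels are 20 nM enzyme, 500 nM peptide, 20 uM SAM; 2 h RT.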
JMJD2A Tudor – inhibitors of human JMJD2A Tudor domain; AID 504339; AlphaScreen JMJD2A-Tudor / H3K4me3 peptide binding; O75164; Potency, µM (doses to about 114 µM), for the others: top-dose activity change, negative = inhibition, hits mostly inhibitors; 390,000 compounds, 4.4% hits; note: % is set by controls: 0 for no effect and ±100 for the full control effect; nearly all actives have a fitted effect of over 50% in size
HP1b chromo inh – HP1-beta chromodomain-methylated histone interaction inhibition. P83916. AID 540317. AlphaScreen HP1-beta / biotin-H3K9me3 peptide binding. Potency, µM (top dose mostly 114 µM), for inactives: at the highest dose activity change, negative = inhibition, most hits filed as inhibitors. 390,000 compounds, 0.56% hits; note: nearly all actives have a fitted effect of over 70% in size
Target sequence (P83916 whole entry, looked up): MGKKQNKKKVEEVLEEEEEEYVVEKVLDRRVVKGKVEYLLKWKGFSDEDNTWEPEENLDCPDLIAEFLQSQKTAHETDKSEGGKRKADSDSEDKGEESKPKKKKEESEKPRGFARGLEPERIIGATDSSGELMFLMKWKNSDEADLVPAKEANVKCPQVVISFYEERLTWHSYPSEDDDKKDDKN
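HP1-beta protein (50 nM final) preincubated 30 min at room temperature with biotinylated H3(1-18)K9me3 peptide (50 nM) in PBS pH 7.4, 0.01% Tween-20, then compound added for 30 min. AlphaScreen streptavidin donor/nickel chelate acceptor beads (10 ug/mL final), 30 min dark, luminescence read.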
* marks the source's active call; other numbers are inactive results; u = inconclusive; x = no result given; [ ] = remark or other dose. Calls come from the whole dose curve; as a rule, active = well fitted curve in the direction sought with a large enough effect; inconclusive = small, poorly fitted or top-dose-only effect, or another doubt; inactive = no such curve, though single readings can be large; an effect the other way counts as inactive or inconclusive. Potency is the fitted concentration of half-maximal effect.

SMILES | L3MBTL1 inh | BAZ2B block | Sfp inh | G9a inh | JMJD2A Tudor | HP1b chromo inh
O=C1Nc2ccccc2C(=O)N2CCC[C@@H]12 | x | x | 0% | x | x | x
O=c1c(-c2cc(F)cc(F)c2)nc2cnc(N3CCOCC3)nc2n1CCc1ccccc1 | x | x | 1% | 15%[0.501 µM] | x | x
Cc1cc2ccccn2c1C(=O)c1ccc([N+](=O)[O-])o1 | -7% | 10µM* | 8% | u | u | -11%
O=C(CSc1n[nH]c(-c2ccccc2)n1)Nc1ncccn1 | -2% | -36% | 15% | u | 0% | 37%
O=C(CNC1CCCCCC1)Nc1ccc(N2CCCC2)cc1 | -22% | u | -2% | 28µM* | x | x
CCC(C)c1ccc(S(=O)(=O)Nc2cccnc2)cc1 (stereo not drawn) | x | -31% | 4% | 50µM* | -30% | 46%
Cc1oc(-c2ccc(Cl)cc2)cc1C(=O)/C(C#N)=C/Nc1ccccc1 | -5% | -8% | u | 28µM* | -18% | -2%
Cc1ccc(CN(C(=O)c2ccc(OCC(C)C)cc2)c2ccccn2)o1 | x | 8% | x | -27%[59 µM] | -12% | 20%
CC(C)Oc1ccc(OCCn2c(=S)[nH]c3c(N)ncnc32)cc1 | x | -34% | 50µM* | 2.5µM* | 5.6µM* | u
CC(=O)Nc1ccc(-n2c(=O)c3ccccc3c3ccccc3c2=O)cc1 | 5% | -1% | 10% | -38% | -3% | 26%
COc1ccccc1C1/C(=C(/O)c2ccc(C)cc2)C(=O)C(=O)N1CCN1CCOCC1 (stereo not drawn) | 13% | -4% | 17% | 28µM* | -11% | 29%
CC1Cc2ccccc2N1S(=O)(=O)c1cccc(C(=O)N2CC(=O)Nc3ccccc32)c1 (stereo not drawn) | -16% | -1% | 0% | 71µM* | -27% | 16%
O=C(O)/C=C/C(=O)NNC(=O)c1ccccc1Br | 15% | u | 56µM* | 11%[0.0925 µM] | -34% | 16%
CCN1CCN(c2ncc3c(n2)CCN(Cc2sccc2C)C3)CC1 | x | u | x | 18µM* | u | 21%
Cc1ccc(OCCN(C)C(=O)C2CCC(=O)N(CCCN3CCOCC3)C2)cc1 (stereo not drawn) | x | -1% | 10% | x | -13% | 30%
O=c1[nH]c2ccc(NCc3ccc(-c4ccc(Cl)cc4)o3)cc2[nH]1 | x | u | x | -30%[59 µM] | -15% | 25%
C#CCOCCOCCOCCNc1nc(N2CCN(C(=O)[C@H]([C@@H](C)CC)n3cc(CCCN=C(N)N)nn3)CC2)nc(N2CCN(C(=O)[C@H]([C@@H](C)CC)n3cc(CCCN=C(N)N)nn3)CC2)n1 | -2% | u | -8% | 20µM* | x | x
Cc1ccc(C(C)NC(=S)NC2CCCCC2)c(C)c1 (stereo not drawn) | x | -24% | 4% | x | -9% | 31%
CC(=O)N[C@@H](Cc1c[nH]c2ccccc12)C(=O)OCC(=O)Nc1ccc2c(c1)OCO2 | x | x | x | x | -30% | 26%
CC[n+]1c(/C=C(\C)OC)sc2ccccc21 | -6% | 56µM* | -11% | u | u | 41%
O=C1c2cccnc2C(=O)N1CNc1ccc(Cl)cc1 | -9% | 56µM* | 11% | u | -1% | 26%
O=C(CN1CCN(c2nc(-c3ccc(Cl)cc3)cs2)CC1)NCc1ccco1 | -11% | -31% | -5% | -77%[59 µM] | -28% | -4%
Cn1c(=O)c2ncn(CC(=O)NC3CCCCCC3)c2n(C)c1=O | 4% | -4% | 10% | 14µM* | 3% | 14%
CCOc1ccccc1NC(=O)N1CCc2cc(S(=O)(=O)N3CCC(C)CC3)ccc21 | x | -2% | x | -19%[59 µM] | -8% | 22%
CC(C)(C)OC(=O)N[C@@H](Cc1ccccc1)c1nnc(S(=O)(=O)Cc2ccccc2)o1 | -1% | -28% | 8.9µM* | 11µM* | x | x
COc1ccc(N2C(=O)CSC23C(=O)Nc2ccccc23)cc1OC (stereo not drawn) | 0% | -4% | -1% | -4% | -25% | 5%
COc1ccccc1OCCNC(=O)C(CCSC)NS(=O)(=O)c1ccccc1F (stereo not drawn) | 0% | -11% | x | -24% | -21% | 10%
